In ChEMBL document CHEMBL3988442, “University of Dundee, Small-Polar-MMV Screening Library” (2021) one finds Percent Effect data, which are given here for eleven molecules.

What all share (design): scale not given: direction of the effect not stated beside the values
In test [1] the target is Protein translocase subunit SecA (Escherichia coli (strain K12)) (UniProt P10408). Put plainly: Assay to Identify E. coli SecA ATPase Inhibitors. It counts as functional. The note with it: 30 µM.
Test [2] addresses T1, Ubiquitin-activating enzyme e1, putative (Leishmania donovani (strain BPK282A1)) (UniProt E9BSI1).
T1 sequence (whole entry): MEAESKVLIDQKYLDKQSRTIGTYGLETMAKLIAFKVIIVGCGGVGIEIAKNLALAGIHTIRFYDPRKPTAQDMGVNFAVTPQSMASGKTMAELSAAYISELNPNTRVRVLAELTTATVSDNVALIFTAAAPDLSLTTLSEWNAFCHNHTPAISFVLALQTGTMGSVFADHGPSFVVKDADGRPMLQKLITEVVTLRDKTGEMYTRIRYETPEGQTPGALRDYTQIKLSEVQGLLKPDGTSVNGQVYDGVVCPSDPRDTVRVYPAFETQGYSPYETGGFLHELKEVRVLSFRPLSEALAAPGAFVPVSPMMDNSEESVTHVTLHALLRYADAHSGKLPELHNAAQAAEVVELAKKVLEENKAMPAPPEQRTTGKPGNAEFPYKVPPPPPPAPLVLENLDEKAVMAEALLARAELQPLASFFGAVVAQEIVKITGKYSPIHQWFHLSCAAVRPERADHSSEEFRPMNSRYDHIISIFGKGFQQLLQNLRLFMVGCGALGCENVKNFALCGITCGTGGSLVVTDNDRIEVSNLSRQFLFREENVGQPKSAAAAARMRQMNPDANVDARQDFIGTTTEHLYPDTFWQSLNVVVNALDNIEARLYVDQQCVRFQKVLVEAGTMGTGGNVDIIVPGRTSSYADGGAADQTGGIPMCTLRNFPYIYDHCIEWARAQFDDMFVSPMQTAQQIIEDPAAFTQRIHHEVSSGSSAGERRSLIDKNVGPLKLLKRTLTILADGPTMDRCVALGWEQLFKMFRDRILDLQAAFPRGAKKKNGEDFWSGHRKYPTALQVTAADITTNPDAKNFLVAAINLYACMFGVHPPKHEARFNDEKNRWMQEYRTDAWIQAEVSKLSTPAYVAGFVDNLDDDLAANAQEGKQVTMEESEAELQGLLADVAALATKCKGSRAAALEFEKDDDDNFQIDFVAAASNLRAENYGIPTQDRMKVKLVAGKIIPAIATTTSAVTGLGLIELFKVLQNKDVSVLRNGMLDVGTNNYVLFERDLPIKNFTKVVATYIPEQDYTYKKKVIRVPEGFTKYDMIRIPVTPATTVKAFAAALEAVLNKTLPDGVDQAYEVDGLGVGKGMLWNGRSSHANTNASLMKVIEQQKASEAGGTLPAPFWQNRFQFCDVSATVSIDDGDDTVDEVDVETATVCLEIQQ
Put plainly: Leishmania donovani Ubiquitin Activating Enzyme (LdE1). It is filed as functional. The note with it: 30 µM.

Test [3] concerns the target AMP-activated protein kinase, AMPK (Homo sapiens) (UniProt P54646+O43741+P54619+Q9UGJ0+Q9Y478+Q13131+Q9UGI9). Put plainly: AMP-dependent Kinase enzyme assay. An in vitro enzyme assay that detects ADP turnover that is directly proportional to AMPK activity. This uses naive AMPK that is activated during the assay with MK-8722. It is filed as functional. The following applies: 30 µM.

Test [4] deals with Sialic acid-binding Ig-like lectin 9 (Homo sapiens) (UniProt Q9Y336). Put plainly: Hs-Siglec9 ALPHAscreen SOP 20170721. The following applies: 10 µM.
Sequence of Sialic acid-binding Ig-like lectin 9 (Homo sapiens) (Q9Y336 whole entry): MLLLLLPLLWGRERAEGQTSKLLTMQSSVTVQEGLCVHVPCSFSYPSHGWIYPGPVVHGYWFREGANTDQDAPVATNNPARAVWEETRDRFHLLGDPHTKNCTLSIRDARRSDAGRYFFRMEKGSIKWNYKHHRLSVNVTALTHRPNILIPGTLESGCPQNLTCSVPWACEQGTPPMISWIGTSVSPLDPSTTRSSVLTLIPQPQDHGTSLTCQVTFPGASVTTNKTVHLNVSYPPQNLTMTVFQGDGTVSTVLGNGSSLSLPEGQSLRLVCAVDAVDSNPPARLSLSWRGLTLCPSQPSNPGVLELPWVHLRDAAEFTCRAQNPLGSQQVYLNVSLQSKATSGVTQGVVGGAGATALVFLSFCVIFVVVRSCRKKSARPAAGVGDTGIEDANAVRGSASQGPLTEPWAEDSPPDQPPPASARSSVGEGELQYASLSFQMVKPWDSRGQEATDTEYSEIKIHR
Test [5] relates to Trypanosoma cruzi. Put plainly: Trypanosoma cruzi phosphomannomutase and mannose-1-phosphate guanylyltransferase assay. It is filed as functional. The following applies: 10 µM.
Test [6] addresses T2, Arginase-2, mitochondrial (Homo sapiens) (UniProt P78540).
T2 sequence (whole entry): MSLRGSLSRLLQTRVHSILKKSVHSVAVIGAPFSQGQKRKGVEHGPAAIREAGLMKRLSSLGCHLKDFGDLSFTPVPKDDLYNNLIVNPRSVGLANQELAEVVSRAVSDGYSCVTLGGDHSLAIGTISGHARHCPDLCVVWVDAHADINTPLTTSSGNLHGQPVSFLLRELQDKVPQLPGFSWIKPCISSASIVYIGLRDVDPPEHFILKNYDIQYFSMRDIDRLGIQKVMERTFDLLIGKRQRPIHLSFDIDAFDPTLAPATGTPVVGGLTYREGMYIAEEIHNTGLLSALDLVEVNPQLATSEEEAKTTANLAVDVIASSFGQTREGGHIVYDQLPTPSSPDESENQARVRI
The test is described as follows: in vitro enzyme assay to detect the production of urea directly proportional to the activity of Arginase II. Also: in the data most compounds retested in dose-response had high values. It is filed as functional. The following applies: 33.3 µM.

Test [7] concerns the target T3, Proteasome subunit beta (Trypanosoma cruzi) (UniProt O96673).
T3 sequence (whole entry): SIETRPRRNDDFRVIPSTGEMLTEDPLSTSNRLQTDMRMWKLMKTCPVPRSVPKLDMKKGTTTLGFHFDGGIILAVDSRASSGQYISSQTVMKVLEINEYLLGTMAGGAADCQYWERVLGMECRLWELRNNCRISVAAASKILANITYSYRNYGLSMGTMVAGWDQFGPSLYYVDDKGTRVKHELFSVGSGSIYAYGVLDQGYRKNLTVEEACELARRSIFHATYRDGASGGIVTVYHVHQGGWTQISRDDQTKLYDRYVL
Put plainly: Trypanosoma cruzi proteasome chymotrypsin-like activity (TcProtChymo) assay. Also: in the data most compounds retested in dose-response had high values. It counts as functional. The following applies: 9.37 µM.

For test [8], the species on record is Homo sapiens. Put plainly: To identify inhibition of the IFN signalling (Jak-Stat) pathway via expression of an eGFP reporter gene under the control of an IFN-stimulated response element (ISRE) containing MxA promoter. It counts as functional. The following applies: 30 µM. Background: In a reporter assay the amount or activity of a reporter protein is the signal.

In test [9] the target is T4, Tyrosyl-tRNA synthetase, putative (Trypanosoma cruzi (strain CL Brener)) (UniProt Q4DSP6).
T4 sequence (whole entry): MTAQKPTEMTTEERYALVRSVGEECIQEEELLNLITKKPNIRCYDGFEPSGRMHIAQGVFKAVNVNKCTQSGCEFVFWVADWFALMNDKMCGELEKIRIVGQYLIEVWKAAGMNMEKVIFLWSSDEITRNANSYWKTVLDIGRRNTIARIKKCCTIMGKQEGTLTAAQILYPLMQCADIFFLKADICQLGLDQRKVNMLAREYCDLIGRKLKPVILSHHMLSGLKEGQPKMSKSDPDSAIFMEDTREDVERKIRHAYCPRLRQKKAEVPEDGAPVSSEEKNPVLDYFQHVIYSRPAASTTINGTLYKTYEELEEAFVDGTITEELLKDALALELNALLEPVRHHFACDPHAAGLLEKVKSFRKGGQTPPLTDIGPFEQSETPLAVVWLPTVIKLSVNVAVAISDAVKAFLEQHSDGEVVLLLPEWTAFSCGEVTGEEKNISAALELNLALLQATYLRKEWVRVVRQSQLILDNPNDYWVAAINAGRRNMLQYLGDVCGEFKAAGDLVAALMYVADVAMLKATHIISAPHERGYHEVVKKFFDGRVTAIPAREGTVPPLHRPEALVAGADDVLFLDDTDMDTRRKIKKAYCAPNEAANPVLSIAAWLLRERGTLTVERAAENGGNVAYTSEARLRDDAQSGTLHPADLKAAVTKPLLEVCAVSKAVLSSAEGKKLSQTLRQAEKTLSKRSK
The test is described as follows: Trypanosoma cruzi tyrosyl tRNA synthetase (TcYRS) _High Tyrosine SOP. Also: in the data most compounds retested in dose-response had high values. It counts as functional. The note with it: 30 µM.

The target in test [10] is T4, Tyrosyl-tRNA synthetase, putative (Trypanosoma cruzi (strain CL Brener)). The test is described as follows: Trypanosoma cruzi tyrosyl tRNA synthetase (TcYRS) SOP. It is filed as functional. The note with it: 30 µM.
Test [11] addresses Chromo domain-containing protein 1 (Saccharomyces cerevisiae (strain ATCC 204508 / S288c) (Baker's yeast)) (UniProt P32657). Put plainly: ScCHD-1 Enzyme Inhibition Assay. Also: in the data most compounds retested in dose-response had high values. It counts as functional. The note with it: 30 µM.

For some of these results: Potency and affinity values are given separately.

Sequence of Protein translocase subunit SecA (Escherichia coli (strain K12)) (P10408 whole entry): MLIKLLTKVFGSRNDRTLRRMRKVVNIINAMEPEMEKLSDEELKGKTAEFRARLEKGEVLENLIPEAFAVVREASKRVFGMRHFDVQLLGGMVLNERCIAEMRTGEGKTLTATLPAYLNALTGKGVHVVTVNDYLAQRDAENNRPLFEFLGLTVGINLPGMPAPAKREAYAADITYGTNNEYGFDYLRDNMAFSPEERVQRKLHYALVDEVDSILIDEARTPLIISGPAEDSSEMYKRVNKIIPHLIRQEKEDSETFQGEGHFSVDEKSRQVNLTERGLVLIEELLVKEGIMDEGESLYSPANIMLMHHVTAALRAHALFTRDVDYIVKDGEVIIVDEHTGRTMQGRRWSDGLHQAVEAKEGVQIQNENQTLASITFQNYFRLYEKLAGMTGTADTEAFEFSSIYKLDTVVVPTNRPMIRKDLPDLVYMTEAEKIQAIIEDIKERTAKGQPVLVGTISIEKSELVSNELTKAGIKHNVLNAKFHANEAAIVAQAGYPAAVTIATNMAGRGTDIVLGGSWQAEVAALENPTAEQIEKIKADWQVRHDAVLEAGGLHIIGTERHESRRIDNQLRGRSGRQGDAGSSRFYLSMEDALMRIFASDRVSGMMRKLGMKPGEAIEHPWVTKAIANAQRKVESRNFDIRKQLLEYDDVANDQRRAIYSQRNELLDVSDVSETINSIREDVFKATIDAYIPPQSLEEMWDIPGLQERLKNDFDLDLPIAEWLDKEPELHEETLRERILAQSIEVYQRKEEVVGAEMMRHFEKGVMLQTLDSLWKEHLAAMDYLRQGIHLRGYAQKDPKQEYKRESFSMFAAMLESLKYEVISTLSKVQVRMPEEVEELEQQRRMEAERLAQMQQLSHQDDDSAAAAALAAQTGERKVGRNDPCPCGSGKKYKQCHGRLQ
Sequence of Chromo domain-containing protein 1 (Saccharomyces cerevisiae (strain ATCC 204508 / S288c) (Baker's yeast)) (P32657 whole entry, the tested form may be a part): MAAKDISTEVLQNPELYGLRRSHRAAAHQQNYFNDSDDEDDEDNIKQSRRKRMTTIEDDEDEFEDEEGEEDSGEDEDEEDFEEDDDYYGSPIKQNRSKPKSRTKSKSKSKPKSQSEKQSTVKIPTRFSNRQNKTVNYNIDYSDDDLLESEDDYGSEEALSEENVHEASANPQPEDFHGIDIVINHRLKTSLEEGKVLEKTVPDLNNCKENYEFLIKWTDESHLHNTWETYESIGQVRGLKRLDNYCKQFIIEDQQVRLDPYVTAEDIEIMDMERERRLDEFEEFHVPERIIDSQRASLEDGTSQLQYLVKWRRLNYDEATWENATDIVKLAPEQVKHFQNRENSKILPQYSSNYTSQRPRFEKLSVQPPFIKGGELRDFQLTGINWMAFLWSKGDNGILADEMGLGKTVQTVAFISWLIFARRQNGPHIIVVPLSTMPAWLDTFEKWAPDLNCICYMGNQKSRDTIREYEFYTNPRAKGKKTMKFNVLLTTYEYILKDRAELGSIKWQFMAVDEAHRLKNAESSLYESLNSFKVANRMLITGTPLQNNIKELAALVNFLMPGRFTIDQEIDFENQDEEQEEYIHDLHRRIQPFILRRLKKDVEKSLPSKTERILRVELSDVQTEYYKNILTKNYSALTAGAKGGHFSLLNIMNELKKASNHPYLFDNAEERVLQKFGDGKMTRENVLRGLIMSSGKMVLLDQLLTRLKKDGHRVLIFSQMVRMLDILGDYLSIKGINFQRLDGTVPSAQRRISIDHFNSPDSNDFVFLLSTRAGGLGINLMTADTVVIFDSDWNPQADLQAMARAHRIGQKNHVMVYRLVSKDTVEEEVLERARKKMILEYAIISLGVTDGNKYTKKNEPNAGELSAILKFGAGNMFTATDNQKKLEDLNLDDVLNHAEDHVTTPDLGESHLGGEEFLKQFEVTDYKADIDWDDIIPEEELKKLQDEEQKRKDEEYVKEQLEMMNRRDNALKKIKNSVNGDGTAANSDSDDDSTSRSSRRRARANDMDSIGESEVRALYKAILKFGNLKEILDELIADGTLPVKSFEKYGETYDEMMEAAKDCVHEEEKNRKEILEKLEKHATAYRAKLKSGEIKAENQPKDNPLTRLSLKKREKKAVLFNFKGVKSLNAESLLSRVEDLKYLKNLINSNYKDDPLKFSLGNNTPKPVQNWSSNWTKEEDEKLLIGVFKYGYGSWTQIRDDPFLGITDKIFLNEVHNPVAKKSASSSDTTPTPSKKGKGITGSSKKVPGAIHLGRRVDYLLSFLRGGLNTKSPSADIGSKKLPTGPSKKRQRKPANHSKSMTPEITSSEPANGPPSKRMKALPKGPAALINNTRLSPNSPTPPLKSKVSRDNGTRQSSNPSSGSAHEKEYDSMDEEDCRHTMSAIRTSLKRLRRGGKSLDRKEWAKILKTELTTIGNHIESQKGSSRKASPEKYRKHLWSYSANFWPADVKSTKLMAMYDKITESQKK

With `Cc1ncccc1NC(=O)[C@H]1C[C@@H]2CCN(Cc3nccs3)C[C@@H]2O1`, the Percent Effect was 0.0943% in test [1]; 10.8% in test [2]; 6.53% in [3]; -5.38% in [4]; 0.293% in test [5]; 2.23% in test [6]. For the same molecule, the Percent Effect in test [7] was 24.4%; in test [8], 1.37%; in test [9] it was 7.57%; in test [10], 17.9%; in test [11], -3.63%.

As to `COc1ncccc1NC(=O)NC1CCOc2ccccc21` (stereo unspecified), the Percent Effect is -1.57% in test [1]; 16.2% in test [2]; -3.28% in test [3]; 8.29% in [4]; 5.29% in test [5]; -4.62% in [6]. Besides, the Percent Effect in test [7] is 8.08%; in test [8] it was 23.4%; in test [9], 6.93%; in test [10], 25.6%; in test [11] it was -3.65%.

Turning to `c1ncn(CC2CCCN(Cc3nc(C4CC4)no3)C2)n1` (stereo unspecified), the Percent Effect is -5.67% in test [1]; 10.1% in [2]; -7.43% in [3]; 8.58% in test [4]; 8.59% in test [5]; -4.56% in test [6]. Moreover, the Percent Effect in test [7] was -3.36%; in test [8] it was -5.79%; in test [9], 6.4%; in test [10] it was 13.9%; in test [11], -1.7%.

As for `O=C(c1csc(Br)c1)N1CCCC(n2ccnc2)C1` (stereo unspecified), the Percent Effect was -3.43% in test [1]; 11.4% in test [2]; -1.54% in test [3]; -8.98% in test [4]; 2.56% in test [5]; -5.38% in test [6]. For the same molecule, the Percent Effect in [7] is 2.74%; in test [8], -8.54%; in test [9] it was 2.08%; in test [10], 12.7%; in test [11] it was 54.1%.

Consider `Cc1ccsc1[C@@H]1CCN(C(=O)CCC(=O)N2CCCCCC2)C[C@H]1O`, for which the Percent Effect is -3.23% in test [1]; 6.94% in test [2]; -7.07% in [3]; -3.16% in test [4]; 1.46% in test [5]; -1.32% in test [6]. Moreover, the Percent Effect in [7] was 4.91%; in test [8], -6.38%; in test [9], 5.26%; in test [10] it was 10.3%; in [11], -2.41%.

With `Cc1cc(F)ccc1CNCCn1cccn1`, the Percent Effect in test [1] is -2.76%; in test [2], -1.39%; in test [3], -3.57%; in test [4], 0.503%; in test [5], 5.15%; in test [6], -0.883%. For the same molecule, the Percent Effect was 8.95% in test [7]; 1.75% in test [8]; 1.05% in [9]; 2.56% in [10]; -0.034% in [11].

In the case of `CCCC1CCCN(Cc2csc(-c3cnn(C)c3)n2)CC1` (stereo unspecified), the Percent Effect in [1] is -2.48%; in test [2], -5.26%; in [3], -0.945%; in test [4], -3.96%; in [5], -0.376%; in [6], -5.75%. Further, the Percent Effect was 20.4% in test [7]; 20.6% in test [8]; 8.33% in test [9]; 19.5% in test [10]; -4.84% in test [11].

Take `c1ccc(-c2nc(CN3CCCC(Cn4cncn4)C3)co2)cc1` (stereo unspecified): the Percent Effect in [1] was -0.495%; in test [2], 29.1%; in test [3] it was -4%; in test [4] it was -3.43%; in test [5], 1.54%; in test [6], -5.81%. The Percent Effect is 18.2% in [7]; 14.8% in test [8]; 6.25% in test [9]; 10.1% in [10]; -13.6% in test [11].

Turning to `Cc1ccc(N2CCC3(CC2)CC(OCC(=O)N(C)C)CO3)nn1` (stereo unspecified), the Percent Effect in test [1] is -2.67%; in test [2], 5.41%; in test [3], 1.03%; in [4], -1.72%; in test [5] it was -0.684%; in test [6], 2.23%. Further, the Percent Effect was 14.9% in test [7]; -14.6% in test [8]; 2.16% in test [9]; 12.8% in [10]; 2.16% in test [11].

Turning to `COCCC(=O)N1CC[C@@H]2O[C@@H](C)C[C@H]2C1`, the Percent Effect in test [1] is -6.08%; in test [2] it was 8%; in [3] it was 0.716%; in test [4], 0.473%; in test [5], 2.36%; in test [6], -3.96%. Also, the Percent Effect in [7] is 6.61%; in test [8], 15.7%; in [9], 6.38%; in test [10], 11.5%; in test [11], -7.49%.

For `CNC(=O)N1C[C@H]2CC[C@@]3(N=C(c4ccccc4)NC3=O)[C@H]2C1`, the Percent Effect in test [1] was -5.03%; in [2], 2.6%; in test [3], 0.951%; in test [4], 7.17%; in [5], 9.73%; in test [6], -67.6%. Further, the Percent Effect in test [7] is 9.48%; in [8] it was 12.9%; in test [9], 2.15%; in test [10], 11.1%; in test [11], -1.88%.
